Laboratory results as given in PubChem BioAssay AID463173 (ICCB-Longwood Screening Facility, Harvard Medical School, 2010).
The whole screen tested about 52,000 compounds, of which about 1,700 (3.3%) were called active. The sample holds actives, similar compounds and a random draw of the others, so the mix is not that of the screen. No stated cut-off is given here; in the data, active means survival mostly below about 52% (no sharp cut-off); inactive means mostly above about 56%.

What follows are compounds tested on Wild type (assay: growth inhibition of S. aureus wild type versus tarO mutant, primary screen, teichoic acid synthesis inhibitors, RN4220, OD600 (AID 463173)). Conditions: S. aureus RN4220 wild type/DeltatarO growth, OD600, 18 h, stronger effect = lower value, screened at 18.75 µg/mL (by protocol).
S=c1nc(CNc2ccccc2)[nH][nH]1 was tested, and the survival was 95% (inactive). In the case of Cc1ccc(CCNC(=O)c2ccc(CSCc3ccccc3C)o2)cc1, the survival was 0% (active). For Cc1cc(C(F)F)n2ncc(C(=O)NCc3ccccc3)c2n1, the survival was 108% (inactive). With COc1ccc(CC(=O)NCCS(=O)(=O)N2CCN(c3ccccc3F)CC2)cc1OC the survival was 66% (inactive). With Cc1ccc(Sc2c(C)nn(C(=O)c3ccc(Br)cc3)c2C)cc1 the survival was 13% (active). For Cc1cc(NCCN(C)C)c2ccccc2n1, the survival was 106% (inactive). With COC(=O)c1ccc([C@@H]2Nc3c(C)cc(C)cc3[C@@H]3C=CC[C@@H]32)cc1 the survival was 87% (inactive). With CCc1ccc(C(=O)c2cn(CC(=O)Nc3ccc(OC)cc3)c3cc4c(cc3c2=O)OCCO4)cc1 the survival was 89% (inactive). In the case of CCOC(=O)c1ccc(NC(=O)C2CCCN(c3ccc(Sc4ccc(C)cc4)nn3)C2)cc1 (centres undefined), the survival was 80% (inactive). Cc1nc2c(C(=O)NCCc3ccc(Cl)cc3)c[nH]n2c(=O)c1Cc1ccccc1F was tested, and the survival was -11% (active). For COC(=O)c1c(NC(=O)c2ccccc2C(=O)O)sc2c1CCCC2, the survival was 110% (inactive). In the case of COc1ccc(Nc2cc(C(=O)NCc3ccccc3)c3ccccc3n2)cc1OC, the survival was 83% (inactive). For CCOC(=O)c1cnc2ccc(C(=O)OC)cc2c1Nc1ccc(OCc2ccccc2Cl)cc1, the survival was 129% (inactive). For COc1ccccc1NC(=O)CCn1nc(-c2ccccc2OC)c2c(C)cc(C)nc21, the survival was 111% (inactive). For Cc1ccc(NCc2nc3ccccc3n2CCOc2ccccc2C)cc1, the survival was -20% (active). In the case of COc1ccc(-c2nc(CSCC(=O)N3CCN(c4ccc(OC)cc4)CC3)c(C)o2)cc1, the survival was 81% (inactive). In the case of Nc1ncnc2sc3c(c12)CCCC3, the survival was 109% (inactive). With CCCOc1ccc(-c2cccc(NS(=O)(=O)c3ccc(CC)cc3)c2)nn1 the survival was 69% (inactive). With COc1ccc(C(C)=O)cc1CSc1nc(NCc2ccccc2)c2ccccc2n1 the survival was 85% (inactive). In the case of CC(=O)NCCNc1nc2c(S(=O)(=O)c3ccc(C)c(C)c3)nnn2c2ccc(Cl)cc12, the survival was 80% (inactive). For CC1CCCCN1S(=O)(=O)c1ccc(NC(=O)C2COc3ccccc3O2)cc1 (centres undefined), the survival was 125% (inactive). COC(=O)c1cc(S(=O)(=O)N2CCN(c3cccc(C)c3)C(C)C2)c[nH]1 (centres undefined) was tested, and the survival was 98% (inactive). CCOc1ccc(N(CC)C(=O)Cn2cnc3sc(C)c(S(=O)(=O)N4CCN(c5ncccn5)CC4)c3c2=O)cc1 was tested, and the survival was 78% (inactive). With CCN(CC)c1ccc(NC(=O)c2sc3ccccc3c2Cl)cc1 the survival was 15% (active). With COc1ccc(NC(=O)Cn2c(=O)n(-c3ccccc3)c(=O)c3ccc(C(=O)NCc4ccc5c(c4)OCO5)cc32)cc1 the survival was 154% (inactive). With O=C(O)CCCn1c(=O)oc2ccccc21 the survival was 99% (inactive). COc1ccccc1Cc1nc2ccccc2nc1SCC(=O)Nc1cc(Cl)ccc1OC was tested, and the survival was 89% (inactive). For CC(C)c1ccc(S(=O)(=O)c2nnn3c2nc(N2CCCC2)c2sccc23)cc1, the survival was 89% (inactive). In the case of CCc1ccc(-n2nnc(-c3nsc(NC(=O)c4ccccc4Cl)n3)c2C)cc1, the survival was 12% (active). With Cc1ccc(CCNC(=O)Cn2ncc3c([nH]c4ccccc43)c2=O)cc1 the survival was 66% (inactive). With COc1ccc(-c2oc3ncn4nc(-c5cccc(C)c5)nc4c3c2-c2ccc(OC)cc2)cc1 the survival was 68% (inactive). CCOC(=O)C1CCCN(C(=O)c2ccc(OCC)cc2)C1 (centres undefined) was tested, and the survival was 117% (inactive). CCCCCCn1c(CNC(=O)c2ccccc2)nc2ccccc21 was tested, and the survival was 91% (inactive). In the case of COc1cccc(NS(=O)(=O)c2ccc3[nH]cc(C(=O)NC4CCCCC4)c(=O)c3c2)c1, the survival was 50% (inactive). With COc1ccc(-c2nc(SCC(=O)Nc3ccc4c(c3)OCCO4)c(-c3ccc(F)cc3)[nH]2)cc1OC the survival was 62% (inactive). CCOC(=O)c1cccc(Nc2c3c(nc4ccccc24)CCC3)c1 was tested, and the survival was 73% (inactive). With Cc1cccn2c(=O)c(C(=O)NCCc3ccccc3)cnc12 the survival was 49% (inactive). With c1coc(-c2nc3ccccn3c2Nc2ccc3c(c2)OCCO3)c1 the survival was 70% (inactive). With CC(=O)Nc1c(C)nn(-c2ccccc2)c1N1CCC(C(=O)Nc2ccc(C)cc2Cl)CC1 the survival was 71% (inactive). With O=C(Nc1ccc2oc(-c3ccncc3)nc2c1)c1ccccc1Cl the survival was 73% (inactive). Cn1cnc(S(=O)(=O)N2CCC(C(=O)NCc3ccccc3Cl)CC2)c1 was tested, and the survival was 128% (inactive). CCOc1cccc(C(=O)Nc2ccc(-c3nc4cc(C)cc(C)c4o3)cc2)c1 was tested, and the survival was 82% (inactive). With Cc1ccccc1C(=O)Nc1sc2c(c1C(=O)N1CCC(C)CC1)CCCC2 the survival was 64% (inactive). With COc1ccc(N2CCN(c3oc(/C=C/c4cccc(OC)c4)nc3C#N)CC2)cc1 the survival was 83% (inactive). For CC(C)(C)OC(=O)N1CCC(c2c(C(=O)NCc3ccc(F)cc3)cnn2-c2ccc(F)cc2)CC1, the survival was -6% (active). For Cc1cccc(C)c1OCC(=O)N1CCC(c2nc3ccccc3o2)CC1, the survival was 81% (inactive). With Oc1c(C(c2ccc(Cl)cc2)N2CCC3(CC2)OCCO3)sc2nc(-c3ccco3)nn12 (centres undefined) the survival was 0% (active). For COc1ccc(Cn2c(SCC(=O)N3CCN(c4ccc(F)cc4)CC3)nc3ccccc32)cc1, the survival was 45% (inactive). With Cc1ccc2sc(N3CCN(C(=O)CCS(=O)(=O)c4ccc(Cl)cc4)CC3)nc2c1C the survival was 75% (inactive). With Cc1ccc(CCNC(=O)CCSCc2ccccc2F)cc1 the survival was -6% (active). In the case of O=C(Nc1nc2ccccc2n1CCOc1ccccc1Cl)c1ccccc1, the survival was 36% (inactive). For Cc1ccc(N2CCN(C(=O)c3c(C)oc4nc(C)nc(N5CCCC5)c34)CC2)c(C)c1, the survival was 81% (inactive). CCc1ccc(C2C(C(=O)Nc3ccccc3)=C(C)Nc3c(C(=O)Nc4ccc(C)cc4)cnn32)cc1 (centres undefined) was tested, and the survival was -1% (active). With COc1ccc(N2CCN(c3ncnc4c3nc3n4CCCCC3)CC2)cc1 the survival was 73% (inactive). CC(C)CCN(Cc1ccco1)C(=O)c1cc2c(Cl)nc3ccccc3c2s1 was tested, and the survival was 77% (inactive). With CCCCn1c(SCc2ccccc2C)nc2ccsc2c1=O the survival was 136% (inactive). For O=C(Nc1cccc(Cl)c1)c1cc(-c2ccc3c(c2)OCCO3)on1, the survival was 122% (inactive). With COc1cc(Cl)c(C)cc1NC(=O)c1cc2ccc3cccnc3c2[nH]1 the survival was 73% (inactive). In the case of COc1cccc(CNC(=O)c2cc(S(=O)(=O)N3CCCCC3)cn2C)c1, the survival was -2% (active). With CCc1ccc(NC(=O)COC(=O)CCCC2=NS(=O)(=O)c3ccccc3N2)cc1 the survival was 129% (inactive). For CC(C)c1ccc(-c2nc(C(N)=O)c3c(n2)n(-c2ccc4c(c2)OCO4)c(=O)n3C)cc1, the survival was 60% (inactive). With COc1ccc(-c2nc3ccccc3o2)cc1NC(=O)c1ccc(-c2ccc(Br)cc2)o1 the survival was 73% (inactive). With CCCN(CCC)CC(O)Cn1cc(/C=C/C(=O)c2ccc(OCC)cc2)c2ccccc21 (centres undefined) the survival was 23% (active). For COc1ccc(N2CCN(c3oc(/C=C/c4ccc(F)cc4)nc3C#N)CC2)cc1, the survival was 84% (inactive). N#CSc1ccc2nc(N)sc2c1 was tested, and the survival was 93% (inactive). For COc1ccc2c(c1)c(CC(=O)Nc1cccc(F)c1C)c(C)n2C(=O)c1ccc(Cl)cc1, the survival was 152% (inactive). CC1=C(C(=O)Nc2ccccc2Br)C2(CCC(C)CC2)OC1=O (centres undefined) was tested, and the survival was 83% (inactive). With Cc1cc(C)c(NC(=O)c2cc(C)nc3c2c(C)nn3-c2cccc(F)c2)c(C)c1 the survival was 83% (inactive). With Cc1cccc(C)c1OCCn1c(CCNC(=O)C2CCCCC2)nc2ccccc21 the survival was 65% (inactive). CCOc1ccc(CCNC(=O)Cn2c(C)c3cnn(-c4ccccc4)c(=O)c3c2C)cc1 was tested, and the survival was 95% (inactive). COc1ccc(OC)c(NC(=O)C2=C(C)C(=O)OC23CCN(C(C)C)CC3)c1 was tested, and the survival was 0% (active). With O=C(CN1C(=O)CCn2nc(-c3ccccc3)cc21)NCc1ccc(Cl)cc1 the survival was -3% (active). With CCCCN(CC)C(=O)CSc1nc2n[nH]c(C)c2c(=N)n1-c1cccc(C)c1 the survival was 78% (inactive). In the case of COc1c(Cl)cc(Cl)cc1C(=O)Nc1cccc(-c2nc3ccccc3o2)c1C, the survival was 125% (inactive). With Cc1ccc(OCC(=O)Nc2nnc(S(=O)(=O)N3CCc4ccccc43)s2)cc1 the survival was 24% (inactive). With Cc1ccc(C)c(N2CCN(c3nc4ccccc4c(=O)n3-c3ccccc3)CC2)c1 the survival was 10% (active). For CCOc1ccc(OCC)c(NC(=O)c2cnc3c(-c4ccccc4)c(C)nn3c2C)c1, the survival was 63% (inactive). COc1ccccc1CNC(=O)CCC1N=C2c3ccccc3N=C(SCc3ccc(Cl)cc3)N2C1=O (centres undefined) was tested, and the survival was 0% (active). With O=C(NCC1CCCCC1)C1CCCN1C(=O)NC1CCCCC1 (centres undefined) the survival was 106% (inactive). In the case of CCOc1ccc(C(=O)c2cn(Cc3ccccc3OC)c3cc4c(cc3c2=O)OCCO4)cc1, the survival was 80% (inactive). COc1ccc(-c2nc3ccccc3n2Cc2ccc(Cl)cc2)cc1 was tested, and the survival was 4% (active). With COc1ccc(-c2nc3ccccc3o2)cc1NC(=O)C(C)Oc1ccc(Cl)cc1Cl (centres undefined) the survival was 8% (active). COc1cc(N(C(=O)c2ccco2)C(C(=O)NC2CCCC2)c2ccc(C)cc2)ccc1-n1cnnn1 (centres undefined) was tested, and the survival was 105% (inactive). In the case of COC(=O)c1cc2oc3ccccc3c2n1CC(=O)Nc1ccc(C)cc1C, the survival was 86% (inactive). CCCCc1nc2ccccc2n1CC(=O)N(COCC)c1c(C)cccc1CC was tested, and the survival was -1% (active). In the case of O=C1CC2C(=O)NCCN2C(=NC(=O)c2ccc(Cl)cc2)N1 (centres undefined), the survival was 100% (inactive). For CCOCCCNC(=O)c1cnc2sc(N3CCCCCC3)nn2c1=O, the survival was 68% (inactive). O=C(CSc1nc(-c2ccccc2)cn1-c1ccccc1)Nc1ccccc1 was tested, and the survival was 68% (inactive). With CCCCCOc1ccccc1CN1C(=O)C(=O)c2cc(C)ccc21 the survival was 105% (inactive).
